# Screening data from PubChem.
# A selection: hits, their analogues and other compounds. The true share with any hit is near 4.2%.
# tim23-1 inh – tim23-1 yeast growth inhibition; AID 463212; inhibition, % at 20 µM; S. cerevisiae tim23-1 growth, BacTiter-Glo luminescence, 24 h; 330,000 tested, 1.3% active;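 active means growth inhibition of the mutant yeast at or above 50%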;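 further: temperature-sensitive mutant grown at 25 °C; plate controls were DMSO-treated mutant yeast for no effect and medium wells lacking yeast for full effect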
# NALP1 inh – NALP1 inhibition. inhibition, % at 10 µM. 280,000 tested, 0.61% active. S. cerevisiae NALP1/ASC/caspase-1 growth, X-gal OD620, 72 h. AID 2071; in the data active means inhibition mostly above about 24%, no sharp cut-off; inactive means mostly below about 32%
# PfHsp90 yeast 2 – inhibits growth of yeast expressing Plasmodium falciparum Hsp90; 310,000 tested, 0.32% active; inhibition, % at 9.4 µM; AID 504621; S. cerevisiae expressing PfHsp90, BacTiter-Glo ATP, 48 h; yeast lacking PDR1 and PDR3 efflux regulators;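 active means every replicate shows inhibition above about 80%, whatever the replicate mean, limit read from the data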;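 further: 0% = DMSO neutral controls and 100% = 20 µM radicicol positive controls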
# TIM10 inh – inhibits growth of TIM10 yeast strain; S. cerevisiae TIM10 strain growth, BacTiter-Glo luminescence, 24 h; inhibition, % at 10 µM; 330,000 tested, 1.4% active;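 active means inhibition of 40% or more at the single tested concentration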;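 further: wild-type TIM10 isogenic control strain grown at permissive 25 °C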
# tim10-1 inh – tim10-1 yeast growth inhibition. 330,000 tested, 2.2% active. inhibition, % at 20 µM. S. cerevisiae tim10-1 ts strain growth, BacTiter-Glo, 24 h;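 active means inhibition of at least 40%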;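 further: mutant grown at 25 °C; 0% = DMSO wells with yeast and 100% = wells holding no yeast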
# NALP3 yeast inh – inhibitors of NALP3 inflammasome in yeast; Yeast reconstituted NLRP3/ASC/caspase-1, beta-gal luminescence, 24 h; 330,000 tested, 0.39% active; inhibition, % at 10 µM;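 active means inhibition of 50% or more; inactive means inhibition below 50%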;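 further: plate controls were induced DMSO wells for no effect and uninduced yeast grown without galactose for full effect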
# tim10 confirm – confirmation of TIM10 yeast growth inhibitors | shares compounds with TIM10 inh | S. cerevisiae tim10 strain growth, BacTiter-Glo luminescence, 24 h | inhibition, % at 10 µM | 4,600 tested, 63% active | AID 463215;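 active means inhibition of yeast growth at or above a set limit in either of two replicates at 10 µM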;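 further: this counterscreen used the strain with wild-type TIM10; 0% = yeast with DMSO and 100% = medium wells lacking yeast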
# tim23-1 confirm – confirmation of tim23-1 mutant yeast growth inhibitors. 4,400 tested, 83% active. shares compounds with tim23-1 inh. inhibition, % at 20 µM. S. cerevisiae tim23-1 growth, BacTiter-Glo luminescence, 24 h. AID 463218;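 active means inhibition above about 39% in either of two replicate wells at 20 µM, limit read from the data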;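 further: temperature-sensitive tim23-1 mutant grown at 25 °C; 0% = DMSO wells with yeast and 100% = medium wells without yeast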
# Starred values were filed as active, the others as inactive; x = not tested or not shown.
SMILES,tim23-1 inh,NALP1 inh,PfHsp90 yeast 2,TIM10 inh,tim10-1 inh,NALP3 yeast inh,tim10 confirm,tim23-1 confirm
C=CCC1(C#N)C(SC)=NC2=C(C(=O)CC(C)(C)C2)C1c1ccc(Br)cc1 (stereo not given),55.0*,8.1,-12.9,44.2*,39.4,13.7,32.0*,43.4*
Brc1cccc(CN2CCN(c3ncccn3)CC2)c1,12.2,9.6,2.0,1.9,6.1,24.7,x,x
COc1cccc2cc(C(=O)NCCc3ccccc3)oc12,62.0*,-0.4,-11.3,50.3*,31.8,38.4,37.4*,76.7*
Cc1cc(C)c(OCC(=O)Nc2cccc(NC(=O)c3ccco3)c2)c(Br)c1,55.4*,-3.7,-2.1,45.2*,17.9,29.9,28.8,43.5*
O=C(COc1cccc(NC(=O)c2ccco2)c1)c1ccccc1,54.4*,-8.0,x,48.2*,21.2,0.0,24.7,66.1*
Cc1cc(C)c(C)c(S(=O)(=O)N2CCC(C(=O)NCCCN3CCOCC3)CC2)c1C,6.2,x,x,16.4,-0.2,11.7,x,x
O=C(NNC(=S)NCc1ccco1)c1ccc(S(=O)(=O)N2CCOCC2)cc1,11.9,-4.9,-39.0,-7.9,23.7,10.2,x,x
COc1ccc(Cl)cc1C(=O)O/N=C(\N)c1ccc(Cl)cc1,88.8*,49.1,2.0,79.2*,28.6,12.1,83.3*,43.8*
Cc1ccc([N+](=O)[O-])cc1NC(=O)CNC1CCCCC1,3.5,4.6,8.8,-4.7,-3.0,19.1,x,x
Cc1ccccc1-c1noc(-c2ccc(O)cc2)n1,87.7*,29.3,56.2,48.2*,30.5,21.4,61.5*,73.2*
CCCCc1ccc(S(=O)(=O)Nc2nnc(C)s2)cc1,8.8,17.0,9.0,-1.5,3.2,21.3,x,x
CC(CN1CCOCC1)OC(=O)c1ccc2c(c1)OCCO2 (stereo not given),72.1*,27.3,-5.0,41.4*,24.2,7.2,12.5,47.2*
O=C(Nc1ccc2c(c1)CCC2)c1cccs1,53.4*,-21.2,0.7,45.4*,33.9,39.6,34.9*,49.2*
CCC(=O)N1CCN(c2ccccc2NC(=S)NC(=O)c2cccc([N+](=O)[O-])c2)CC1,17.8,11.3,12.5,19.0,33.4,11.7,x,x
N/C(Cc1cccc2ccccc12)=N\OC(=O)c1cccs1,63.0*,18.4,19.3,61.4*,31.8,-14.6,78.4*,72.3*
N/C(Cc1ccc(Cl)cc1)=N\OC(=O)Cc1ccc([N+](=O)[O-])cc1,55.2*,28.9,-12.9,77.3*,37.8,39.4,-5.9,72.2*
COC(CNc1ccc([N+](=O)[O-])c(NCC(OC)OC)c1C#N)OC,7.6,-4.9,-13.5,6.9,6.4,13.7,x,x
CC(=O)CCSc1nnc(-c2cccc(S(=O)(=O)N3CCOCC3)c2)o1,-1.8,x,x,-2.8,9.9,10.7,x,x
O=C(N/N=C/c1ccc([N+](=O)[O-])cc1)c1ccc(COc2ccccc2-c2ccccc2)cc1,9.8,13.4,-5.8,5.9,28.5,16.4,x,x
O=C(NC(=S)NNC(=O)c1cnccn1)c1ccc(F)cc1,17.0,0.3,-64.7,2.8,-30.6,15.1,x,x
O=C(Nc1cccc(-c2cc3ccccc3oc2=O)c1)c1ccc(Br)o1,55.5*,15.4,4.9,43.3*,39.4,25.6,47.0*,62.0*
COc1ccccc1NC(=S)N/N=C/c1ccc(O)cc1,46.8,18.5,-18.5,53.1*,36.9,36.6,-28.2,x
CCn1c2ccccc2c2nc3cc(OC)c(OC)cc3nc21,42.1,5.9,x,29.9,29.7,29.4,x,x
CCc1nnc(NC(=O)c2cc3c(s2)CCCCC3)s1,-10.4,x,-2.6,-1.6,10.6,-5.4,x,x
CCCCCCn1c(-c2ccco2)nc2oc3cc(OC)ccc3c(=O)c2c1=O,50.0*,x,-6.4,44.9*,33.8,16.6,15.7,37.3*
SMILES,tim23-1 inh,NALP1 inh,PfHsp90 yeast 2,TIM10 inh,tim10-1 inh,NALP3 yeast inh,tim10 confirm,tim23-1 confirm
O=C(NC(=S)Nc1ccccc1Cl)c1ccco1,24.2,13.6,-52.0,-1.0,13.7,-10.8,x,x
CCOC(=O)C(Cc1c[nH]c2ccccc12)NC(=O)c1ccccc1Br (stereo not given),22.2,-1.1,-16.4,0.6,5.3,12.3,x,x
O=C(Oc1ccccc1)c1cccnc1Oc1ccccc1,22.9,35.3,50.8,17.6,23.1,14.5,x,x
Cc1ccc2c(c1)COc1c3ccc(C(=O)NCC4CC4)cc3nn1-2,61.1*,-4.0,12.6,40.7*,16.4,15.5,31.1*,53.6*
COc1cc(/C=C2\C(C)=C(C#N)c3nc(N)c(C#N)c(C)c32)ccc1OCC(=O)O,61.4*,-11.8,-10.6,43.6*,39.5,8.3,31.1*,48.3*
Clc1cccc(Nc2ncnc3ccc(Br)cc23)c1,53.9*,24.4,4.5,48.5*,34.1,22.6,44.1*,49.9*
O=c1c(Cl)c(NCc2ccccc2Cl)cnn1C12CC3CC(CC(C3)C1)C2,52.0*,25.6,15.7,41.5*,6.2,37.4,27.4,55.2*
O=C(/C=C/c1ccc(F)cc1)NCC1(c2ccccc2)CCOCC1,24.7,31.9,5.4,10.7,16.3,-3.9,x,x
CC(=O)Nc1ccc(S(=O)(=O)N2CCN(C(=O)c3ncoc3-c3ccc(C)cc3)CC2)cc1,9.9,-5.5,-2.7,-9.7,-14.7,15.0,x,x
COc1ccc(C/C(N)=N/OC(=O)c2cccc([N+](=O)[O-])c2)cc1,72.6*,25.8,-5.1,72.0*,27.0,2.9,85.8*,67.6*
COC(=O)/C(=C/c1cn(C(C)=O)c2ccccc12)[N+](=O)[O-],x,9.4,x,x,x,x,x,x
N/C(=N\OC(=O)c1ccc(Cl)c(Cl)c1)c1cccc(CSc2ccccn2)c1,78.6*,-18.2,-4.1,72.2*,39.4,15.0,83.7*,48.9*
CCCN1CCC2(CC1)C(C#N)=C(N)Oc1c2sc2nc(C)cc(C)c12,9.7,4.2,24.9,-6.6,0.3,22.2,x,x
NC(=O)c1cc(Br)cc(C2CCCCC2)c1O,65.4*,10.1,32.1,52.6*,33.4,32.3,76.0*,14.9
C(=N\Nc1nc2ccccc2[nH]1)/c1cccc2cccnc12,54.9*,-0.7,10.1,67.3*,26.0,29.0,54.6*,48.5*
CCS(=O)(=O)N1Cc2ccccc2CC1C(=O)NCCc1c[nH]c2ccccc12 (stereo not given),7.9,12.1,-27.3,-14.0,12.5,16.7,x,x
COc1ccc(-c2n[nH]c(C)c2-c2cnn(-c3ccccc3)c2)c(O)c1C,51.2*,8.2,-13.8,47.7*,39.5,9.1,45.2*,58.9*
CC1CCc2c(nc3ncnn3c2NCCc2ccccc2F)C1 (stereo not given),-29.3,-16.1,9.0,-28.7,-41.2,-8.4,x,x
